Laboratory results reported in PubChem BioAssay (NCATS).
Records with an inconclusive call do not appear. Where a call stands in place of a potency, no number is given. Active and inactive are the calls of the source. Calls come from the whole dose curve; as a rule, active = well fitted inhibition curve with a large enough effect; inconclusive = small, poorly fitted or top-dose-only effect; inactive = flat fitted curve, though single readings scatter.

Experiments:
Test in all cases: qHTS profiling for inhibitors of Plasmodium falciparum proliferation (AID 504749); note: nearly all actives have a fitted effect of over 60% in size
Conditions in all cases: P. falciparum in erythrocytes, SYBR Green DNA, 72 h; series mostly up to 28.7 µM
CP256 = system: CP256
Method in brief: (§1)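 In a 72 h erythrocytic culture (37 C, humidified, 5% CO2) at 2.5% hematocrit and 0.3% starting parasitemia, compounds were tested; SYBR Green I in detergent lysis buffer stained parasite DNA overnight.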

CP260 = system: CP260
Method in brief: as §1

CP262 = system: CP262
Method in brief: as §1

CP265 = system: CP265
Method in brief: as §1

CP266 = system: CP266
Method in brief: as §1

CP268 = system: CP268
Method in brief: as §1

CP269 = system: CP269
Method in brief: as §1

CP286 = system: CP286
Method in brief: as §1

CP291 = system: CP291
Method in brief: as §1

CP297 = system: CP297
Method in brief: as §1
Potency is the fitted concentration of half-maximal effect.

Compound	Potency (CP256)	Potency (CP260)	Potency (CP262)	Potency (CP265)	Potency (CP266)	Potency (CP268)	Potency (CP269)	Potency (CP286)	Potency (CP291)	Potency (CP297)
NC(=O)C1c2ccccc2CCc2ccccc21	inactive	inactive	inactive	inactive	inactive	inactive	inactive	inactive	inactive	inactive
CCSc1ccc2c(c1)N(CCCN1CCN(C)CC1)c1ccccc1S2	inactive	inactive	inactive	inactive	inactive	inactive	inactive	inactive	inactive	inactive
OC1OC[C@@H](O)[C@H](O)[C@@H]1O (stereo not given in full)	inactive	inactive	inactive	inactive	inactive	inactive	inactive	inactive	inactive	inactive
CC(C)(C)CC(C)(C)c1cc(Cc2cc(C(C)(C)CC(C)(C)C)cc(-n3nc4ccccc4n3)c2O)c(O)c(-n2nc3ccccc3n2)c1	inactive	inactive	inactive	inactive	inactive	inactive	inactive	inactive	inactive	inactive
[O-][N+](=Nc1ccccc1)c1ccccc1	inactive	inactive	inactive	inactive	inactive	inactive	inactive	inactive	inactive	inactive
CN(C)c1ccc(C(=C2C=CC(=[N+](C)C)C=C2)c2c(O)c(S(=O)(=O)[O-])cc3cc(S(=O)(=O)O)ccc23)cc1	inactive	inactive	inactive	inactive	inactive	inactive	inactive	inactive	inactive	inactive
Cc1cc(=O)c(C(=O)N[C@@H](C(=O)N[C@@H]2C(=O)N3C(C(=O)O)=C(CSc4nnnn4C)CS[C@H]23)c2ccc(O)cc2)c[nH]1	inactive	inactive	inactive	inactive	inactive	inactive	inactive	inactive	inactive	inactive
NCC(O)CC(=O)O (stereo not given)	inactive	inactive	inactive	inactive	inactive	inactive	inactive	inactive	inactive	inactive
CC(C)CCC[C@@H](C)[C@H]1CC[C@H]2[C@@H]3CC=C4C[C@@H](O)CC[C@]4(C)[C@H]3CC[C@]12C	inactive	inactive	inactive	inactive	inactive	inactive	inactive	inactive	inactive	inactive
C/C=C/C=C/C(=O)O	inactive	inactive	inactive	inactive	inactive	inactive	inactive	inactive	inactive	inactive
CCC(C)[C@@H](N)C(=O)O (stereo not given in full)	inactive	inactive	inactive	inactive	inactive	inactive	inactive	inactive	inactive	inactive
CC(=O)Nc1ccc(OC(C)=O)cc1	inactive	inactive	inactive	inactive	inactive	inactive	inactive	inactive	inactive	inactive
Cc1ncc(C[n+]2csc(CCOP(=O)(O)OP(=O)(O)O)c2C)c(N)n1	inactive	inactive	inactive	inactive	inactive	inactive	inactive	inactive	inactive	inactive
C[C@H](CCC(=O)O)[C@H]1CC[C@H]2[C@@H]3CC[C@@H]4C[C@H](O)CC[C@]4(C)[C@H]3C[C@H](O)[C@]12C	inactive	inactive	inactive	inactive	inactive	inactive	inactive	inactive	inactive	inactive
[O]=[Bi][O]C(=O)[O][Bi]=[O]	inactive	inactive	inactive	inactive	inactive	inactive	inactive	inactive	inactive	inactive
CCN(CC)C(=O)c1cccnc1	inactive	inactive	inactive	inactive	inactive	inactive	inactive	inactive	inactive	inactive
CC(CCc1ccc(O)cc1)NCC(O)c1ccc(O)cc1 (stereo not given)	inactive	inactive	inactive	inactive	inactive	inactive	inactive	inactive	inactive	inactive
ClC(Cl)Cl	inactive	inactive	inactive	inactive	inactive	inactive	inactive	inactive	inactive	inactive
CC1(O)CCC(C(C)(C)O)CC1 (stereo not given)	inactive	inactive	inactive	inactive	inactive	inactive	inactive	inactive	inactive	inactive
CC/C=C\C/C=C\C/C=C\C/C=C\C/C=C\CCCC(=O)O	inactive	inactive	inactive	inactive	inactive	inactive	inactive	inactive	inactive	inactive
CN(CCO)CC(O)Cn1cnc2c1c(=O)n(C)c(=O)n2C (stereo not given) (tested in a mixture with another compound)	inactive	inactive	inactive	inactive	inactive	inactive	inactive	inactive	inactive	inactive
CC1=CCC2CC1C2(C)C (stereo not given)	inactive	inactive	inactive	inactive	inactive	inactive	inactive	inactive	inactive	inactive

Compound	Potency (CP256)	Potency (CP260)	Potency (CP262)	Potency (CP265)	Potency (CP266)	Potency (CP268)	Potency (CP269)	Potency (CP286)	Potency (CP291)	Potency (CP297)
Nc1ccc(N=Nc2ccccc2)c(N)n1	inactive	inactive	inactive	inactive	inactive	inactive	inactive	inactive	inactive	inactive
C=CCOc1ccc(CC(=O)O)cc1Cl	inactive	inactive	inactive	inactive	inactive	inactive	inactive	inactive	inactive	inactive
C[Se]CC[C@H](N)C(=O)O	inactive	inactive	inactive	inactive	inactive	inactive	inactive	inactive	inactive	inactive
CN1c2c(nc(N)[nH]c2=O)NCC1CNc1ccc(C(=O)NC(CCC(=O)O)C(=O)O)cc1 (stereo not given)	inactive	inactive	inactive	inactive	inactive	inactive	inactive	inactive	inactive	inactive
COC(=O)[C@@H](N)CS	inactive	inactive	inactive	inactive	inactive	inactive	inactive	inactive	inactive	inactive
Cc1ccc(C(C)(C)c2ccc(C)cc2)cc1	inactive	inactive	inactive	inactive	inactive	inactive	inactive	inactive	inactive	inactive
CCCCC(CC)COS(=O)(=O)O (stereo not given)	inactive	inactive	inactive	inactive	inactive	inactive	inactive	inactive	inactive	inactive
CCCC(=O)O	inactive	inactive	inactive	inactive	inactive	inactive	inactive	inactive	inactive	inactive
CN1C(=O)OC(C)(C)C1=O	inactive	inactive	inactive	inactive	inactive	inactive	inactive	inactive	inactive	inactive
CC(C)[C@H](N)C(=O)OCC(CO)OCn1cnc2c(=O)[nH]c(N)nc21 (stereo not given in full)	inactive	inactive	inactive	inactive	inactive	inactive	inactive	inactive	inactive	inactive
COC(=O)c1ccccc1O	inactive	inactive	inactive	inactive	inactive	inactive	inactive	inactive	inactive	inactive
CC(C)(COP(=O)(O)OP(=O)(O)OC[C@H]1O[C@@H](n2cnc3c(N)ncnc32)[C@H](O)[C@@H]1OP(=O)(O)O)C(O)C(=O)NCCC(=O)NCCS (stereo not given in full)	inactive	inactive	inactive	inactive	inactive	inactive	inactive	inactive	inactive	inactive
CC/C=C\C/C=C\C/C=C\CCCCCCCC(=O)O	inactive	inactive	inactive	inactive	inactive	inactive	inactive	inactive	inactive	inactive
CCCCCCCCCCCCCCCCCCCCCC(=O)Nc1ccn([C@@H]2O[C@H](CO)[C@@H](O)[C@@H]2O)c(=O)n1	inactive	inactive	inactive	inactive	inactive	inactive	inactive	inactive	inactive	inactive
O=C1c2ccccc2CN2C(=O)c3ccccc3CN12	inactive	inactive	inactive	inactive	inactive	inactive	inactive	inactive	inactive	inactive
C[C@]12CC[C@@H]3c4ccc(OC(=O)c5ccccc5)cc4CC[C@H]3[C@@H]1CC[C@@H]2O	inactive	5.01 µM (active)	inactive	inactive	inactive	inactive	inactive	12.6 µM (active)	inactive	inactive
CC1CC(OC(=O)C(O)c2ccccc2)CC(C)(C)C1 (stereo not given)	inactive	inactive	inactive	inactive	inactive	inactive	inactive	inactive	inactive	inactive
COC(=O)CCC[N+](C)(C)C	inactive	inactive	inactive	inactive	inactive	inactive	inactive	inactive	inactive	inactive
CC1CCC(NC(=O)N(CCCl)N=O)CC1 (stereo not given)	inactive	inactive	inactive	inactive	inactive	inactive	inactive	inactive	inactive	inactive
CC(C)CCCCCCc1ccc(O)cc1	inactive	inactive	inactive	inactive	inactive	inactive	inactive	inactive	inactive	inactive
CC1=CC(=O)NS(=O)(=O)O1	inactive	inactive	inactive	inactive	inactive	inactive	inactive	inactive	inactive	inactive
COC(=O)C(CN)c1c[nH]c2ccc(OC)cc12 (stereo not given)	inactive	inactive	inactive	inactive	inactive	inactive	inactive	inactive	inactive	inactive
